Screening data from PubChem BioAssay.
Ba/F3 V617F tox = reduced viability of JAK2V617F-dependent Ba/F3 cells, primary screen, JAK2V617F inhibitor project, cell-based, Ba/F3 EpoR-JAK2V617F, luminescence. ATP luminescence. 220,000 compounds, 1.1% hits. inhibition, % at 5.6 µM;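 active = inhibition above the campaign mean plus 3 SD over all tested compounds, cut at about 24% in these data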;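 note: cytokine-independent growth of Ba/F3 cells driven by EpoR plus mutant JAK2; 0% = DMSO-treated cells and 100% = JAK inhibitor I control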
APP transl inh = inhibitors of APP translation via 5'UTR reporter, primary screen, APP 5'UTR luciferase, SH-SY5Y cells | SH-SY5Y APP 5'UTR-luciferase reporter, luminescence | 190,000 compounds, 0.82% hits | inhibition, % at 2 µM;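 active = inhibition above a set limit, derived from the sample mean plus 3 SD, cut at about 45% in these data; inconclusive = one replicate passes the limit while the other fails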
BaF3 tox = parental Ba/F3 cell viability inhibition, counter-screen for JAK2V617F inhibitor project, murine pro-B, CellTiter-Glo luminescence; CellTiter-Glo ATP luminescence; inhibition, % at 5.6 µM; 220,000 compounds, 1.1% hits;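 active = inhibition above a per-campaign cutoff, the mean inhibition of all tested compounds plus 3 SD, cut at about 27% in these data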;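 note: 0% = DMSO wells and 100% = JAK Inhibitor I control wells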
IEC-6 cytotox = cytotoxicity in IEC-6 intestinal epithelial cells, primary screen, cytotoxicity control for KLF5 inhibitor project, cell-based, luminescence | inhibition, % at 5 µM | IEC-6 cytotoxicity, luminescence viability | 290,000 compounds, 0.78% hits; in the data active = inhibition above about 22%;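 note: 0% = plate median of test compound wells and 100% = cytotoxic reference compound wells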
KLF5 inhibitor = KLF5 expression inhibitors, primary screen, DLD-1 cells, luminescence | inhibition, % at 5 µM | AID 1700, 2009 | DLD-1 KLF5 promoter-luciferase reporter | 290,000 compounds, 0.23% hits;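 active = inhibition above a per-plate limit of that plate's mean compound inhibition plus 3 SD, cut at about 60% in these data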;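 note: 0% = DMSO wells and 100% = LY294002 at 200 µM; higher means less KLF5 promoter-driven luciferase light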
aSyn 5UTR inh = MLPCN primary screen, SNCA 5' untranslated region. 300,000 compounds, 0.82% hits. alpha-synuclein 5'UTR reporter, inhibitor activity. inhibition, % (tested at 7.5 µM). AID 1813, 2009; in the data active = inhibition above about 60%; inconclusive = no clear call, values can overlap the other calls;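 note: H4 neuroglioblastoma cells stably carrying SNCA 5'UTR luciferase fusion; 0% = DMSO wells and 100% = positive control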
* hit, by the source's call; ? = inconclusive; · = not tested or not shown. Hits are enriched below; roughly 2.2% of the tested compounds scored in any of these assays.

SMILES | Ba/F3 V617F tox | APP transl inh | BaF3 tox | IEC-6 cytotox | KLF5 inhibitor | aSyn 5UTR inh
COC(=O)C1(CCSC)NC(c2ccc(O)c(OC)c2)C2C(=O)N(c3ccc(C)cc3)C(=O)C21 (stereo not given) | -2 | 8 | 4 | -6 | -20 | 7
Cc1cccc2cc3c(N)c(C(=O)N4CCOCC4)sc3nc12 | 59* | 85* | 59* | 2 | -11 | 6
COC(=O)c1cccc(NC(=O)NC(=O)c2ccccc2Cl)c1 | -2 | · | -4 | -2 | -1 | 95*
CCOC(=O)C1=C(N)n2c(s/c(=C\c3cccs3)c2=O)=C(C(=O)OCC)C1c1cccs1 (stereo not given) | 42* | 3 | 54* | 18 | 6 | 29
COc1ccc(NS(=O)(=O)c2ccc(N3CCOCC3)c(NC(=O)C(C)C)c2)cc1 | 40* | -25 | 58* | 11 | 8 | -18
c1ccc(CNc2nc(NCc3ccccc3)c3ccccc3n2)cc1 | 8 | · | 3 | 2 | 1 | 106*
Oc1c(Cl)cc(Cl)cc1/C=N/Nc1ncc(Br)cn1 | 1 | 81* | 9 | 2 | -38 | 43
O=C(NNc1nc(-c2ccccc2)cs1)c1cccs1 | -2 | · | -3 | -1 | 3 | -3
Nc1c(C(=O)N2CCOCC2)sc2nc3c(cc12)CCCC3 | · | · | · | 3 | -11 | 76*
COc1ccc(CNc2ncnc3cc(OC)c(OC)cc23)cc1OC | 5 | 12 | 10 | 7 | -16 | 5
CCCc1nc2oc3c(NCCN(C)C)ncnc3c2c2c1CCCC2 | -1 | -10 | -1 | 4 | 11 | -30
O=C(O)c1ccccc1C(=O)N1CC=C(c2ccccc2)CC1 | 16 | 4 | 38* | -2 | -35 | -12
CCOc1ccccc1NC(=O)C1CCCN(S(=O)(=O)c2c(C)[nH]c(=O)[nH]c2=O)C1 (stereo not given) | 4 | 45* | 6 | 1 | -1 | -11
CN(C)CCCNC(=O)c1ccc(-c2nc(-c3ccc(Cl)cc3)cs2)cc1 | 101* | -31 | 46* | 7 | -123 | 118*
O=C1CC[C@@H](CN(Cc2ccccn2)Cc2nc(-c3ccc(C(F)(F)F)cc3)no2)N1 | 1 | 12 | 1 | 4 | -1 | 13
NC(=O)c1nc(N2CCOCC2)nc(N2CCOCC2)n1 | 2 | -3 | 7 | 3 | -19 | 9
CCC(C)Nc1nc(N)c([N+](=O)[O-])c(NCc2ccccc2)n1 (stereo not given) | · | · | · | 4 | 2 | 65*
O=Cc1s/c(=N\S(=O)(=O)c2ccccc2)n(CCCCl)c1Cl | 22 | 95* | 0 | -2 | -40 | 70*
CC(C)c1ccc(S(=O)(=O)N2CCN(C(=O)C3CCN(C(=O)c4ccc(F)cc4)CC3)CC2)cc1 | · | · | · | 4 | -3 | 8
O=C(OCC(=O)N1CCCc2ccccc21)c1cccc(S(=O)(=O)N2CCOCC2)c1 | · | · | · | · | · | 5
COCCCNC(=S)N(CCO)Cc1cc2cc3c(cc2[nH]c1=O)OCO3 | · | · | · | 0 | -36 | -11
COc1ccc(-c2nn(-c3ccccc3)cc2C(=O)N2CCN(S(=O)(=O)c3cccc(F)c3)CC2)cc1 | · | · | · | · | · | 6
CCOc1ccc(-c2nc(CSCC(=O)N3CCN(c4cccc(OC)c4)CC3)c(C)o2)cc1 | -4 | · | 5 | -2 | -15 | 68*
Cc1c(CCC(=O)N[C@@H](C)C(=O)O)c(=O)oc2cc3oc4c(c3cc12)CCCC4 | · | · | · | 6 | -20 | 71*
O=C1CC(c2ccccc2F)c2cc3c(cc2N1)CCC3 (stereo not given) | 63* | 64* | 77* | 16 | -8 | 65*
SMILES | Ba/F3 V617F tox | APP transl inh | BaF3 tox | IEC-6 cytotox | KLF5 inhibitor | aSyn 5UTR inh
COc1cccc(C(=O)NNS(=O)(=O)c2ccc(C)cc2)c1 | · | · | · | -6 | -18 | 18
Cc1ccc(CC(CC(=O)O)C(=O)NCc2ccccc2)cc1 (stereo not given) | -2 | · | 7 | 2 | -19 | 11
Cn1c(/C=C/c2ccccc2)nc2ccccc21 | 2 | -65 | 8 | 6 | -58 | 39
Cc1ccc(NC(=O)CCC(=O)NNC(=O)COc2ccc([N+](=O)[O-])cc2)c(C)c1 | · | · | · | 2 | -8 | ·
OC(CCc1ccncc1)COc1ccccc1 (stereo not given) | · | · | · | · | · | -1
O=C(NNc1nc(-c2ccccc2)cs1)c1ccc(F)cc1 | 1 | -9 | 11 | -5 | 25 | 76*
